Assay results as given in PubChem BioAssay (NCATS).
Results filed as inconclusive are left out. Entries that show only a call come without a potency. Active and inactive are the calls of the source. The call rests on the fitted dose curve; in most records, active means well fitted cell-killing curve with a large enough effect; inconclusive means small, poorly fitted or top-dose-only effect, or effect the other way; inactive means no such curve, though single readings can be large or run the other way.

experiment: Quantitative High-Throughput drug screen in 47 multiple myeloma cell lines against the NCATS MIPE library collection: H1112_PLB cell viability assay (AID 1918967; further: nearly all actives have a fitted effect of over 30% in size); settings: H1112 myeloma cells viability, ATP luminescence, 48 h; series mostly up to 45.8 µM
Source text: PI: Beverly A. Mock Ph.D.
Laboratory of Cancer Biology and Genetics,
Center for Cancer Research, National Cancer Institute,
National Institute of Health, Bethesda, Maryland
Drug resistance and disease progression are common in multiple myeloma (MM) patients, underscoring the need for new therapeutic combinations. […] We hypothesized that effective combinations would reduce MYC expression and enhance p16 activity. […] These preclinical data identify potentially useful drug combinations for evaluation in drug-resistant MM and reveal potential mechanisms of combined drug sensitivity.
Described herein is the primary MIPE qHTS used to cherrypick compounds. Validated compounds were then further tested for potential synergistic activiy.
[1] Peat TJ, Gaikwad SM, Dubois W, Gyabaah-Kessie N, Zhang S, Gorjifard S, Phyo Z, Andres M, Hughitt VK, Simpson RM, Miller MA, Girvin AT, Taylor A, Williams D, D'Antonio N, Zhang Y, Rajagopalan A, Flietner E, Wilson K, Zhang X, Shinn P, Klumpp-Thomas C, McKnight C, Itkin Z, Chen L, Kazandijian D, Zhang J, Michalowski AM, Simmons JK, Keats J, Thomas CJ, Mock BA. Drug combinations identified by high-throughput screening promote cell cycle transition and upregulate Smad pathways in myeloma. Cancer Lett. 2023 Aug 1;568:216284. doi: 10.1016/j.canlet.2023.216284. Epub 2023 Jun 24. PMID: 37356470; PMCID: PMC10408729.
SEQUENCE No. (e.g., 1, 2, 3, etc.); […] (e.g., Cells, Incubation, Reagent, etc.); VALUE and DESCRIPTION.
1; Cells; 5 uL; white, solid bottom 1536-well Greiner assay plate.
2; Compounds; 23 nL; Kalypsis pin tool (Wako USA) equipped with a 1536-well pin head to transfer to the assay plates.
3; Incubation; 48 hours; 37C incubation.
4; Reagent;5uL; CellTiter Glo (Promega).
5; Detector; 425V; Luminescence; Viewlux PerkinElmer.
NOTES (numbers refer to Sequence numbers above)
1. The cell-based screening methods employed in this study were like those previously published. Briefly, the corresponding myeloma cell lines were screened in 1,536-well plates with 500 cells, 5-uL per well for inhibition of cell viability (assessed by measuring ATP levels with CellTiterGlo).
2. NCATS MIPE 4.0 library of approved and investigational drugs were added using the Kalypsis pin tool. Wells treated with DMSO only for 100% viability and media only wells for 0% viability were used as controls.
3. The assay plates were covered and incubated for 48 hours in a 37C, 5% CO2 incubator with controlled humidity.
4. After 48 hours, CellTilter-GloTM luminescent substrate mix (Promega) reagent was added to the assay plate and plates we incubated for 5 min at room temperature.
5. Signal was measured as median relative luminescence units on a ViewLux (PerkinElmer) multiplate reader.
[1] Heske CM, Davis MI, Baumgart JT, Wilson K, Gormally MV, Chen L, Zhang X, Ceribelli M, Duveau DY, Guha R, Ferrer M, Arnaldez FI, Ji J, Tran HL, Zhang Y, Mendoza A, Helman LJ, Thomas CJ. Matrix Screen Identifies Synergistic Combination of PARP Inhibitors and Nicotinamide Phosphoribosyltransferase (NAMPT) Inhibitors in Ewing Sarcoma. Clin Cancer Res. 2017 Dec 1;23(23):7301-7311. doi: 10.1158/1078-0432.CCR-17-1121. Epub 2017 Sep 12. PMID: 28899971; PMCID: PMC6636827.
Potency means the concentration at half of the fitted maximal effect.

| SMILES | Potency |
| --- | --- |
| C[C@]12CC[C@@H]3c4ccc(O)cc4CC[C@H]3[C@H]1C[C@@H](O)[C@H]2O | inactive |
| CNC1CCC(N(Cc2cccc(-c3ccncc3)c2)C(=O)c2sc3c(F)ccc(F)c3c2Cl)CC1 (stereo not given) | 18.7 µM (active) |
| CN1[C@@H]2CCC[C@@H]1CC(NC(=O)c1nn(C)c3ccccc13)C2 (stereo not given in full) | inactive |
| C[C@]12CC[C@@H]3c4ccc(O)cc4C[C@@H](CCCCCCCCCS(=O)CCCC(F)(F)C(F)(F)F)[C@H]3[C@H]1CC[C@H]2O (stereo not given in full) | inactive |
| O=c1c(-c2ccc(O)cc2)coc2cc(O[C@@H]3O[C@H](CO)[C@H](O)[C@H](O)[C@H]3O)ccc12 | inactive |
| NC(=O)c1cnc(-c2ccc(C3(N)CCC3)cc2)c(-c2ccccc2)c1 | 4.18 µM (active) |
| CC(C)C(C)C=CC(C)C1CCC2C3=CC=C4CC(O)CCC4(C)C3CCC21C (stereo not given) | inactive |
| CCOC(CN1C(=O)[C@](CC(=O)Nc2ccc(C)cc2)(NC(=O)Nc2ccc(C)cc2)c2ccccc21)OCC | inactive |
| NC1=N[C@@]2(c3cc(NC(=O)c4ccc(F)cn4)ccc3F)COC[C@@H]2CS1 | 10.5 µM (active) |
| Clc1ccc(-c2nc3sccn3c2C=NOCc2ccc(Cl)c(Cl)c2)cc1 | inactive |
| O=c1cc(CN2CCOCC2)occ1OCCCCCSc1ccnc2cc(C(F)(F)F)ccc12 | 0.833 µM (active) |
| COc1ccc(C2Sc3ccccc3N(CCN(C)C)C(=O)C2OC(C)=O)cc1 (stereo not given) | inactive |
| O=C(O)c1cc(O)c2c(c1)C(=O)c1cccc(O)c1C2=O | inactive |
| CC(C)C(=O)Oc1ccc(CO)cc1[C@H](CCN(C(C)C)C(C)C)c1ccccc1 | inactive |
| Cc1cccc(Nc2nc(-c3ccncc3)cs2)c1 | 18.7 µM (active) |
| N#CC1(c2ccc(NC(=O)c3cccnc3NCc3ccncc3)cc2)CCCC1 | inactive |
| C[N+](C)(C)CC(=O)O | inactive |
| CCCCCN(C)CCC(O)(P(=O)(O)O)P(=O)(O)O | inactive |
| CO[C@H]1C=CC=C(C)C(=O)NC2=CC(=O)C(NCCN(C)C)=C(C[C@@H](C)C[C@H](OC)[C@@H](O)[C@@H](C)C=C(C)[C@@H]1OC(N)=O)C2=O | 3.32 µM (active) |
| NC(=O)NN=Cc1ccc([N+](=O)[O-])o1 | inactive |

| SMILES | Potency |
| --- | --- |
| COc1ccc(C2CC(c3ccccc3)=NN2c2ccc(S(N)(=O)=O)cc2)cc1 (stereo not given) | 14.8 µM (active) |
| COc1ccc(-n2c(C)c([N+](=O)[O-])c3ccc(O)cc32)cc1 | inactive |
| O=c1cc(N2CCOCC2)oc2c(-c3cccc4c3sc3ccccc34)cccc12 | 16.6 µM (active) |
| CN(C)c1cc(NC(=O)CNC(C)(C)C)c(O)c2c1C[C@@H]1C[C@H]3[C@H](N(C)C)C(=O)C(C(N)=O)=C(O)[C@@]3(O)C(=O)C1=C2O | inactive |
| CN(C[C@@H]1COCCO1)S(=O)(=O)Nc1ccc2ccc3ncc(-c4cnn(C)c4)cc3c(=O)c2c1 | 1.66 µM (active) |
| O=C1c2c(O)cc(O)cc2O[C@H](c2cc(O)c(O)c(O)c2)[C@H]1O | inactive |
| O=C1C(Cl)=C(NCCN2CCOCC2)C(=O)c2ncccc21 | 11.8 µM (active) |
| O=C(Nc1cc(Cl)cc2c1[nH]c1cnccc12)c1cccnc1 | 1.48 µM (active) |
| Nc1ncnc2c1ncn2[C@@H]1O[C@@H](CO)[C@H](O)[C@H]1O | inactive |
| Cc1ccc(Nc2cc(-c3cccc(N4C(=O)c5ccccc5C4=O)c3)ncn2)cc1NS(C)(=O)=O | 18.7 µM (active) |
| CC(C)OC(=O)CCCC=CC[C@@H]1[C@H](C=C[C@@H](O)COc2cccc(C(F)(F)F)c2)[C@H](O)C[C@@H]1O | 18.7 µM (active) |
| COc1cc(O)c2c(c1)C(=O)c1cc(C)cc(O)c1C2=O | inactive |
| C[C@]12CCC3c4ccc(O)cc4CCC3C1CCC2=O (stereo not given in full) | inactive |
| Cc1ccc(F)c(NC(=O)Nc2ccc(-c3cccc4[nH]nc(N)c34)cc2)c1 | 10.5 µM (active) |
| CCOC(=O)O[C@]1(C(=O)OCCl)CC[C@@H]2[C@H]3CCC4=CC(=O)C=C[C@]4(C)[C@@H]3[C@@H](O)C[C@@]21C | inactive |
| COc1cc2ncnc(-n3nc(-c4ccccn4)nc3N)c2cc1OC | 0.743 µM (active) |
| COc1ccc(-c2coc3cc(O)ccc3c2=O)cc1 | inactive |
| CON=C(C(=O)N[C@@H]1C(=O)N2C(C(=O)OCOC(=O)C(C)(C)C)=C(C=Cc3scnc3C)CS[C@H]12)c1csc(N)n1 | inactive |
| O=C(O)CCC1CCC(c2cc(F)ccc2F)(S(=O)(=O)c2ccc(Cl)cc2)CC1 (stereo not given) | 9.35 µM (active) |
| C[N+]1(C)[C@@H]2CC(OC(=O)[C@H](CO)c3ccccc3)C[C@H]1[C@H]1O[C@@H]12 (stereo not given in full) | inactive |
